Experimental findings from PubChem BioAssay (Tox21) are described below.

Each structure is given as a SMILES string. Several values for one entry are separate records, joined by “and”; a condition that tells them apart may be missing. Equal values may be shown once. Activity calls are given as the source filed them. Entries that show only a call come without a potency. Calls follow the shape of the dose curve; as a rule, active = well fitted curve in the direction sought with a large enough effect in the repeat runs; inconclusive = weak or mixed curves; inactive = flat fitted curve, though single readings scatter.
Potency is read from the fitted curve at half-maximal effect; tags tell the direction and shape of the fitted curve or compound fluorescence and quenching.

This assay in a line: qHTS assay to test for compound auto fluorescence at 535 nm (green) in HepG2 cell free culture (AID 720686). To be noted: Cell-free medium, green autofluorescence 485/535 nm; series mostly up to 91.3 µM. From the text: U.S. Tox21 Program National Center for Advancing Translational Sciences [NCATS] NIH Chemical Genomics Center [NCGC] U.S. Environmental Protection Agency [EPA] National Institutes of Environmental Health Sciences [NIEHS] National Toxicology Program [NTP] U.S. Food and Drug Administration [FDA] Tox21 Assay Overview: Compound auto fluorescence often interferes with screening of the compound library against various biological targets and signaling pathways. Some of these compounds may have fluorophoric properties. Such properties may interfere with the assay outputs resulting in false positives and/or negatives. To decrease such complications and ensure the compound activities are relevant in terms of biological response, the Tox21 10K compound library was screened for auto fluorescence. From the fluorophores used as reporter signals in our screening assays, the auto fluorescence equivalencies of compounds against three fluorophores have been evaluated: Triamterene, Fluorescein and Rose Bengal sodium for blue, green and red fluorescence, respectively. The fluorescence intensities were measured using Excitation/Emission wavelengths at 405/460nm, 485/535nm and 540/590nm for blue, green and red labels, respectively. This assay includes the green fluorescence data.
Tox21 Assay Protocol Summary: 5 uL of culture medium (MEM containing 10% FBS) per well was dispensed into black wall/clear bottom 1536-well plates using a Multidrop Combi Dispenser (ThermoFisher Scientific, Waltham, MA). After 23 nL compound or DMSO vehicle was transferred into assay plate by a pintool work station (Kalypsys, San Diego, CA), fluorescence intensities in the assay plates were measured by an Envision (PerkinElmer, Shelton, CT) plate reader using three labels for measuring blue, green and red fluorescence at […] 460, 535 and 590nm respectively.
On the technique in general: In qHTS, concentration-response curves come from the screen itself.
`CNCCC(Oc1ccc(C(F)(F)F)cc1)c1ccccc1` (stereo not given): the Potency entry was “inactive”.

Regarding `COc1cc(C(=S)N2CCOCC2)ccc1O`, the Potency entry was “inactive”.

Regarding `CCCCCCC(O)CCCCCCCCCCC(=O)O` (stereo not given), the Potency result is “inactive”.

For `Oc1c(Cl)cc(Cl)cc1Sc1cc(Cl)cc(Cl)c1O`, the Potency result is “inactive”.

On to `NC(N)=Nc1nc(CSCC/C(N)=N/S(N)(=O)=O)cs1`, for which the Potency entry is “inactive”.

With `CC(C)(C)c1cc(C(C)(C)C)c(O)c(C(C)(C)C)c1`, the Potency entry is “inactive”.

Regarding `COC(=O)[C@H]1[C@H]2C[C@@H]3c4[nH]c5cc(OC)ccc5c4CCN3C[C@H]2C[C@@H](OC(=O)c2cc(OC)c(OC)c(OC)c2)[C@@H]1OC`, the Potency entry was “inactive”.

Take `COc1ccc(CCN2CCC(Nc3nc4ccccc4n3Cc3ccc(F)cc3)CC2)cc1`: the Potency entry is “inactive”.

As to `BrC1CCC(Br)C(Br)CCC(Br)C(Br)CCC1Br` (stereo not given), the Potency result was “inactive”.

As for `CC(C)(c1ccccc1)c1ccc(Nc2ccc(C(C)(C)c3ccccc3)cc2)cc1`, the Potency entry is “inactive”.

For the compound `CCOc1ccccc1C(N)=O`, the Potency result is “inactive”.

For the compound `O=C(Oc1ccccc1)c1ccccc1O`, the Potency result was “inactive”.

In the case of `CCN(CC)c1ccc2c(C)cc(=O)oc2c1`, the Potency result is “inactive”.

Regarding `CCn1c2ccccc2c2cc(N)ccc21`, the Potency result was “inactive”.

On to `CN1C(=O)c2ccc([N+](=O)[O-])cc2C1=O`, for which the Potency entry was “inactive”.

With `CCCNC(C)C(=O)Nc1ccccc1C` (stereo not given), the Potency result is “inactive”.

Take `CCc1cc(C(C)(C)C)c(O)c(C(C)(C)C)c1`: the Potency result was “inactive”.

`COC(c1ccccc1)(c1ccccc1)[C@H](Oc1nc(C)cc(C)n1)C(=O)O`: the Potency entry was “inactive”.

With `Oc1ccc(Cl)cc1Cc1cc(Cl)ccc1O`, the Potency entry was “inactive”.

On to `O=C(O)CCc1ccccc1`, for which the Potency result is “inactive”.

With `CCCN[C@H]1CCc2nc(N)sc2C1`, the Potency result is “inactive”.

As to `CCN(CC)CCOc1ccc(/C(=C(\Cl)c2ccccc2)c2ccccc2)cc1`, the Potency result is “inactive”.

`NCCCCCC(=O)O`: the fluorescence, % of fluorescein control is -0.0066% [at 18.6 µM] (inactive).

As to `CCc1ccc(C(c2ccc(CC)cc2)C(Cl)Cl)cc1`, the Potency result is “inactive”.

As to `O=C(Cl)c1cccc(C(=O)Cl)c1`, the Potency result was “inactive”.

Consider `C[N+]1([O-])CCOCC1`, for which the Potency entry was “inactive”.

Take `CN(C)c1ccc(C(=C2C=CC(=[N+](C)C)C=C2)c2ccccc2)cc1`: the Potency entry is “inactive”.

For `C=CC(=O)OCCCCCCCC`, the Potency result is “inactive”.

As for `O=C1CC2(CCCC2)CC(=O)N1CCCCN1CCN(c2ncccn2)CC1`, the Potency result was “inactive”.

As for `COc1nc(C)nc(Cl)c1NC1=NCCN1`, the fluorescence, % of fluorescein control is 0.0146% [at 18.6 µM] (inactive).

`CN(C)c1ccc2nc3ccc(=[N+](C)C)cc-3sc2c1`: the Potency result was “inactive”.

As to `O=C1OC2(c3ccc(O)cc3Oc3cc(O)ccc32)c2ccccc21`, the Potency was 3.16 µM [fluorescent] (active) and 2.82 µM [fluorescent] (active) and 3.55 µM [fluorescent] (active).

Regarding `CC1=CC(=O)c2ccccc2C1=O`, the Potency result was “inactive”.

For the compound `CC(=O)OCCOCCOCCOC(C)=O`, the Potency entry was “inactive”.

For the compound `CCCCC/C=C/CC1CC(=O)OC1=O` (stereo not given), the Potency entry is “inactive”.

Turning to `CC(C(O)c1ccc(O)cc1)N1CCC(Cc2ccccc2)CC1` (stereo not given), the Potency entry was “inactive”.

In the case of `c1ccc2n[nH]nc2c1`, the Potency entry is “inactive”.

Turning to `CC(C)(C)NC(=O)[C@@H]1CN(Cc2cccnc2)CCN1C[C@@H](O)C[C@@H](Cc1ccccc1)C(=O)N[C@H]1c2ccccc2C[C@H]1O`, the Potency result was “inactive”.

Turning to `c1cc(C(c2ccc(OCC3CO3)cc2)C(c2ccc(OCC3CO3)cc2)c2ccc(OCC3CO3)cc2)ccc1OCC1CO1` (stereo not given), the Potency result is “inactive”.

Take `CCCCCC(=O)O[C@]1(C(C)=O)CC[C@H]2[C@@H]3CCC4=CC(=O)CC[C@]4(C)[C@H]3CC[C@@]21C`: the Potency entry was “inactive”.
